Compounds without any hit were thinned out: in the full panel of roughly 83,000, 20% have a hit.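 Step 1: grow cells in 96-well plates. Step 2: add test compound at a single concentration. Step 3: incubate 48 h. Step 4: record percent growth.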 A number with no mark means an inactive call. Activity calls are given as the source filed them. Rule for the calls: active = growth percent below 10; inactive = the rest.

The first experiment has as its system OVCAR-3 ovarian. Nature of the experiment: NCI-60 one-dose screen, 48 h (100 = growth as untreated, 0 = no growth, -100 = all killed). The following applies: 10 µM unless noted.
Consider `CN(C)C1CCC(NC2=CC(=O)C=CC2=O)CC1` (configuration not stated), for which the growth is 116%. Regarding `CN1C(=O)[C@H]2c3c1cccc3[C@@]13NC(=O)O[C@H]1[C@H](CCC3(C)C)C2(C)C`, the growth was 103%. As for `COc1ccc(/C=C2\CCCC3=C2NC(C)=NC3c2ccc(OC)c(OC)c2)cc1OC` (configuration not stated), the growth was 2.97% (active). For the molecule `O=C(c1ccncc1)N1N=C(c2ccc(Cl)cc2)CC1c1c[nH]c2ccccc12` (configuration not stated), the growth was 95.5%. On to `Cc1nn(-c2ccc(Cl)cc2)c(=O)n1CCOc1ccccc1Cl`, for which the growth is 121%. The same measure, in the same setting: next, `Cc1cc2c(c(=O)o1)C(c1ccc(OC(=O)N3CCOCC3)cc1)C(C#N)=C(N)O2` (configuration not stated): 109%; `O=C(COc1ccccc1)N1N=C(c2ccc(Cl)cc2)CC1c1c[nH]c2ccccc12` (configuration not stated): 77.9%; `CC[C@H](C)[C@H]1NC(=O)[C@@H](N[C@](C)(O)[C@@H](N)CC(C)C)[C@@H](C)OC(=O)[C@H](Cc2ccc(OC)cc2)N(C)C(=O)[C@@H]2CCCN2C(=O)[C@H](CC(C)C)NC(=O)[C@@H](C)C(=O)[C@H](C(C)C)OC(=O)C[C@@H]1O`: -20.8% (active).

A further experiment deals with HS 578T breast. The experiment is described as above. The following applies: 10 µM unless noted.
With `N=C(N)c1ccc(-c2ccc(-c3ccc(Cl)cc3)o2)nc1`, the growth is -57.2% (active). Regarding `NC(=O)c1c(NC(=O)c2ccc(OCC3CCCO3)cc2)sc2c1CCCC2` (configuration not stated), the growth was -24.5% (active). Same read-out and setting: next, `Cc1cc(-c2ccccc2)c(C)n1Cc1ccc(Cl)cc1`: 50.6%; `Clc1cccc(Cl)c1Cn1c(-c2cncs2)nc2ccccc21`: 97%; `Cc1ccc(Cn2c(-c3nonc3N)nc3ccccc32)cc1`: 72.9%. As to `CC/C(=C(\c1ccc(O)cc1)c1ccc(OCCN(C)CCN(C)C(=O)CCC(=O)c2c(C)[nH]c(/C=C3\N=C(c4ccc[nH]4)C=C3OC)c2C)cc1)c1ccccc1`, the growth was 83.6%. With `NC(N)=NC(N)=Nc1ccccc1-c1ccccc1`, the growth was 109%. With `COc1cc(/C=C/C(=O)c2ccc(NC(=O)CN3CCN(c4cc5c(cc4F)c(=O)c(C(=O)O)cn5C4CC4)CC3)cc2)cc(OC)c1OC`, the growth was 76.8%. In the case of `COc1ccc(-c2nc(-c3ccccc3)c(-c3ccccc3)n2C2CC2)cc1OC1CCCCC1`, the growth was 73.8%. Same read-out and setting: next, `CCOC(=O)[C@H](CSSc1ncnc2cc[nH]c12)NC(=O)[C@@H](C)c1ccc2cc(OC)ccc2c1`: 59%; `COC(=O)c1ccc2nc(-c3cc4ccccc4n3C)n(CCCCOc3cc4c(cc3OC)C(=O)N3CCC[C@H]3C=N4)c2c1`: -62.5% (active). For `COc1cc2c(cc1OC)C1(C)N(CC2)C(=O)OC1(C)C` (configuration not stated), the growth was 98.1%. Take `CN1CCN(c2ccc3cc(-c4nc5ccccc5[nH]4)c(=O)oc3c2)CC1`: the growth was 96.1%. Same read-out and setting: next, `Nc1c(C(=O)Nc2cccc(C(F)(F)F)c2)sc2nc3c(cc12)CCCCC3`: 16.6%; `COC1=CC(c2ccc[nH]2)=N/C1=C\c1[nH]c(C)c(CCCn2cc(CCCCCCCCC[C@@H]3Cc4cc(O)ccc4C4CC[C@]5(C)[C@@H](O)CC[C@H]5C43)nn2)c1C` (some centres not stated): 55.7%; `O=C(CN1CCN(c2cc3c(cc2F)c(=O)c(C(=O)O)cn3C2CC2)CC1)Nc1ccc(C(=O)/C=C/c2ccccc2)cc1`: 51.9%. As for `Cc1cc(Cl)ccc1OC(C)C(=O)Nc1nnc(C2CC2)s1` (configuration not stated), the growth was -24.6% (active). For `COc1ccc(/C(=N/O)c2cc(F)c(F)c(OC)c2F)cc1O`, the growth is 8.26% (active). Take `COc1ccc(C(=O)c2cc(OC)c(OC)c(OC)c2)cc1/C=C/C(=O)c1ccc2c(c1)OCO2`: the growth is 54%.

Consider `CSc1ccccc1C#C/C=C\C#Cc1ccccc1N1CCCCC1=O`, for which the growth is -20.4% (active). Regarding `CCCCCCC[C@@H](O)CC(=O)N[C@H](CCCCN)C(=O)N[C@H](Cc1c[nH]c2ccccc12)C(=O)NC(CCCCN)C(=O)N[C@H](CC(C)C)C(=O)N[C@H](Cc1ccccc1)C(=O)N[C@H](CCCCN)C(=O)N[C@H](CCCCN)C(=O)N[C@H](CC(C)C)C(=O)N1CCCC1C(=O)N[C@H](CCCCN)C(=O)N[C@H](Cc1ccccc1)C(=O)N[C@H](CC(C)C)C(=O)N[C@H](Cc1c[nH]cn1)C(=O)N[C@H](CC(C)C)C(=O)N[C@H](C)C(=O)N[C@H](CCCCN)C(=O)N[C@H](CCCCN)C(=O)N[C@H](Cc1ccccc1)C(=O)O` (some centres not stated), the growth is -42.4% (active). As for `Cc1ccc2c(c1)ncn2-c1ncnc2c1CC(C)c1ccccc1N2C` (configuration not stated), the growth was 20.2%. As to `CCOC(=O)c1cc(/C(=N\O)c2cc(OC)c(OC)c(OC)c2)n2c(C)cccc12`, the growth was 12.4%.

As for `Nc1c(C(=O)Nc2cccc(C(F)(F)F)c2)sc2nc3c(cc12)CCCCCC3`, the growth was 29.5%. For `Cc1ccc(Cn2c(-c3cccs3)nc3ccccc32)cc1`, the growth is 89.2%. Same read-out and setting: next, `CCC(=O)Oc1ccc2c(c1)CC[C@@H]1[C@@H]2CC[C@]2(C)C[C@H](OC(=O)CC)C[C@@H]12`: 59.7%; `COc1ccc2c(c1)C(C)Cc1c(N(C)C)ncnc1N2C` (configuration not stated): 13.3%; `Cc1cc2c(C(C)C)c(O)c(O)c(C=NCCCCCCC(=O)O)c2c(O)c1-c1c(C)cc2c(C(C)C)c(O)c(O)c(C=NCCCCCCC(=O)O)c2c1O`: 22.2%. Still for that read-out and setting: next, `COC(=O)CCCCCCN=Cc1c(O)c(O)c(C(C)C)c2cc(C)c(-c3c(C)cc4c(C(C)C)c(O)c(O)c(C=NCCCCCCC(=O)OC)c4c3O)c(O)c12`: 20.2%; `C=CCc1cc(Cl)cc2c(OC(C)=O)c(C(C)=O)c(-c3ccccc3)nc12`: 102%; `CCN1C(=O)N[C@H]2[C@@H]3NC(=O)c4ccc(Cl)n4[C@@H]3C[C@]21O`: -10.9% (active). Turning to `CN(C)C1CCC(NC2=CC(=O)C=CC2=O)CC1` (configuration not stated), the growth is 108%. The same measure, in the same setting: next, `CN1C(=O)[C@H]2c3c1cccc3[C@@]13NC(=O)O[C@H]1[C@H](CCC3(C)C)C2(C)C`: 89.1%; `COc1ccc(/C=C2\CCCC3=C2NC(C)=NC3c2ccc(OC)c(OC)c2)cc1OC` (configuration not stated): 59%. For `O=C(c1ccncc1)N1N=C(c2ccc(Cl)cc2)CC1c1c[nH]c2ccccc12` (configuration not stated), the growth is 101%. The same measure, in the same setting: next, `Cc1nn(-c2ccc(Cl)cc2)c(=O)n1CCOc1ccccc1Cl`: 90.3%; `Cc1cc2c(c(=O)o1)C(c1ccc(OC(=O)N3CCOCC3)cc1)C(C#N)=C(N)O2` (configuration not stated): 116%.

For the molecule `O=C(COc1ccccc1)N1N=C(c2ccc(Cl)cc2)CC1c1c[nH]c2ccccc12` (configuration not stated), the growth was 93.7%.

In the case of `CC[C@H](C)[C@H]1NC(=O)[C@@H](N[C@](C)(O)[C@@H](N)CC(C)C)[C@@H](C)OC(=O)[C@H](Cc2ccc(OC)cc2)N(C)C(=O)[C@@H]2CCCN2C(=O)[C@H](CC(C)C)NC(=O)[C@@H](C)C(=O)[C@H](C(C)C)OC(=O)C[C@@H]1O`, the growth is -4.99% (active).

For the origin of these results see PubChem BioAssay (NCI).
